Here are results for seven compounds from PubChem BioAssay (EPA / NIEHS).

As a reminder, the AC50 is the concentration at which the activity in the assay is half-maximal.

In one assay the test system is IYD (gene 389434). Nature of the assay: CCTE_GLTED_hIYD: CCTE's human Iodotyrosine Deiodinase (xIYD) Inhibition Assay, Great Lakes Toxicology and Ecology Division (GLTED) Lab (AID 2284317; active = hit-call score of the fitted dose curve at least 0.9, where 1 is the maximum;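 note: cell-free human IYD enzyme made in baculovirus insect cells; iodide freed from monoiodotyrosine measured by cerium arsenite color change at 420 nm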). The procedure, abridged: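 Cell-free; baculovirus/insect-cell hIYD + MIT substrate + chemical, 3 h. Dowex column cleanup, then Ce4+/As3+ Sandell-Kolthoff read at A420 nm. Triplicate plates; normalized to 3-nitro-L-tyrosine (positive) and DMSO/NaOH (solvent).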

The subject of the next assay is SERPINA7 (gene 6906). Nature of the assay: CCTE_GLTED_hTBG: CCTE's human Thyroxine-binding Globulin (TBG) Inhibition Assay, Great Lakes Toxicology and Ecology Division (GLTED) Lab (AID 2284343; active = hit-call score of the fitted dose curve at least 0.9, where 1 is the maximum;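 note: active chemicals lower fluorescence versus DMSO baseline by displacing probe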). Summed up: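 Fluorescence (ex 380/em 475) reports ANSA displaced from human TBG after a 2 h incubation with test chemical, without cells. Loss of signal indicates displacement, with DMSO serving as baseline.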

Assay [1] in a line: CCTE_Deisenroth_5AR_NBTE_donor: CCTE's 5alpha-reductase NanoBRET Target Engagement Assay […], Deisenroth Lab (AID 2284319). The note with it: actives raise or lower the signal. The procedure, abridged:
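SRD5A2-NanoLuc, HEK293T, 20 h expression. Chemical 10 nM - 29.9 uM, 8 conc, duplicate; 3 h preincubation + 2 h testosterone tracer. Nano-Glo substrate plus extracellular NanoLuc inhibitor; donor lum 460 nm. DMSO baseline, bidirectional fit.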
For orientation: Bioluminescence resonance energy transfer reports proximity on the nanometre scale.

Assay [2] is described as follows: CCTE_Deisenroth_5AR_NBTE_acceptor: CCTE's 5alpha-reductase NanoBRET Target Engagement Assay - Autofluorescence Screen, Deisenroth Lab (AID 2284321).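 Note: compound fluorescence in the acceptor channel under 460 nm excitation flags autofluorescence artifacts.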 The conditions noted are these: actives raise or lower the signal. The procedure, abridged:
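Acceptor-channel fluorescence flags artifacts, with excitation fixed at 460 nm. Nominal 100 uM chemical samples were read in triplicate runs, and signal changes were fitted in both directions relative to DMSO.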

A further assay concerns SRD5A2 (gene 6716). Nature of the assay: CCTE_Deisenroth_5AR_NBTE_ratio: CCTE's 5alpha-reductase NanoBRET Target Engagement Assay - Ratio, Deisenroth Lab (AID 2284322). The note with it: actives raise or lower the signal. Summed up:
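SRD5A2-NanoLuc HEK293T; cmpd 10 nM-29.9 uM, 3 h preinc + testosterone tracer 2 h; NanoBRET ratio 650/460; bidirectional fit vs DMSO.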

Assay [3] in a line: CCTE_Mundy_HCI_iCellGluta_NOG_NeuriteLength: CCTE's Neurite Outgrowth Assay in iCellGluta cells for Neurite Length, Mundy Lab (AID 2284318; active = hit-call score of the fitted dose curve at least 0.9, where 1 is the maximum). The procedure, abridged:
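Automated high-content imaging of betaIII-tubulin (Alexa Fluor-488) and Hoechst-stained cells gave neurite length, normalized to the DMSO baseline.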

The nature of assay [4]: IUF_NPC1_cytotoxicity_72hr: Cytotoxicity Assessment at 72 hours in the Leibniz Research Institute for Environmental Medicine (IUF) Neural Progenitor Cell Proliferation Assay (NPC1) (AID 2284332; active = hit-call score of the fitted dose curve at least 0.9, where 1 is the maximum;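 note: rising LDH signal means more cytotoxicity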). The procedure, abridged:
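LDH in supernatant, resazurin→resorufin fluorescence (RFU), 72 h exposure, no re-dosing. Cells: primary hNPC spheres, one per well, EGF+FGF medium, 37C/5% CO2, pH 7.2-7.6. Fit: positive direction vs baseline and dynamic range.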

Assay [5] can be described thus: CCTE_Mundy_HCI_iCellGluta_NOG_NeuronCount: CCTE's Neurite Outgrowth Assay in iCellGluta cells for Neuron Count, Mundy Lab (AID 2284340; active = hit-call score of the fitted dose curve at least 0.9, where 1 is the maximum;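 note: cells fixed about 48 h after compound addition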). The procedure, abridged: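 Neuron count read by automated high-content imaging of Hoechst 33342 and betaIII-tubulin/Alexa Fluor-488 labelling in human iPSC glutamatergic neurons. Activity fitted relative to DMSO.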
A short description of assay [6]: CCTE_Mundy_HCI_iCellGluta_NOG_NeuriteCount: CCTE's Neurite Outgrowth Assay in iCellGluta cells for Neurite Count, Mundy Lab (AID 2284342; active = hit-call score of the fitted dose curve at least 0.9, where 1 is the maximum;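 note: chemical exposure about 48 hours starting 2 hours after plating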). Here is the method:
CCTE_Mundy_HCI_iCellGluta_NOG is a multiplexed, cell-based-readout assay that uses iCell GlutaNeurons from FUJIFILM Cellular Dynamics, Inc. (FCDI), human glutamatergic enriched neurons derived from induced pluripotent stem (iPS) cells, with measurements taken at 50.33 hours after chemical dosing in a microplate: 96-well plate.CCTE_Mundy_HCI_iCellGluta_NOG_NeuriteCount is one of four components of the CCTE_Mundy_HCI_iCellGluta_NOG assay. It measures neurite outgrowth related to number of neurites using High Content Imaging of fluorescently labelled markers.Data from the assay component CCTE_Mundy_HCI_iCellGluta_NOG_NeuriteCount was analyzed at the endpoint CCTE_Mundy_HCI_iCellGluta_NOG_NeuriteCount in the positive analysis fitting direction relative to DMSO as the negative control and baseline of activity. Using a type of morphology reporter, loss-of-signal activity can be used to understand developmental effects.
Exposure starts 2 hours post-plating by adding 10 ul of the working solution to 90 ul of media in the wells for a 1/10 dilution. Forty-eight hours after chemical treatment cells are fixed by direct addition of 100 ul of warm (37C) Dulbecco's phosphate buffered saline (DPBS) fixative solution containing 8% paraformaldehyde, 8% sucrose, and 0.1% of 3 mg/ml Hoechst 33342 into each well. Primary antibodies are prepared by dilution in Immunocytochemical Staining Buffer (ISB), 10X Dulbecco's PBS, 0.1% Saponin, 5% Bovine Serum Albumin, 0.5% NaN3 (Sodium Azide) and betaIII-tubulin (rabbit anti-betaIII-tubulin, 1:800) followed by Alexa Fluor-488 secondary (1:500) to label neuronal cell bodies and neurites. A Cellomics ArrayScan VTi HCS Reader is used for automated image acquisition and analysis of neurite outgrowth.

Assay [7] relates to Brachyury (BRA) Protein Expression, Deisenroth Lab, TBXT (gene 6862). Nature of the assay: CCTE_Deisenroth_DEVTOX-GLR_legacy_Bra: (Legacy) CCTE's DevTox GLR-Endo Assay Evaluation of Brachyury (BRA) Protein Expression, Deisenroth Lab (AID 2284329). Summed up: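 Percent Bra-positive cells, scored by high-content imaging against a threshold of 5x BMAD over the undifferentiated control median, with the 0.2% DMSO median subtracted. RUES2-GLR cultures were dosed twice at 24 h intervals across a 48 h differentiation, at 1 nM–200 uM in ten steps, with n=4 replicates.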

Assay [8] in a line: CCTE_Deisenroth_DEVTOX-GLR_legacy_CellCount: (Legacy) Viability Assessment in CCTE's DevTox GLR-Endo Assay, Deisenroth Lab (AID 2284331). The conditions noted are these: actives raise or lower the signal. Summed up: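 Viability is taken from imaged nuclei counts in fixed RUES2-GLR cultures after 48 h of differentiation under two 24 h-spaced chemical exposures, 10 concentrations from 1 nM to 200 uM, gain or loss versus DMSO baseline.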

In assay [9] the test system is SRY-box transcription factor 17 (SOX17) Protein Expression, Deisenroth Lab, SOX17 (gene 64321). Nature of the assay: CCTE_Deisenroth_DEVTOX-GLR_legacy_Sox17: (Legacy) CCTE's DevTox GLR-Endo Assay Evaluation of SRY-box transcription factor 17 (SOX17) Protein Expression, Deisenroth Lab (AID 2284341). The conditions noted are these: actives raise or lower the signal. The procedure, abridged: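 Endoderm-differentiation readout in RUES2-GLR human pluripotent cells at 48 h, concentrations spanning 1 nM - 200 uM. Sox17-positive cells divided by total cell count; gain or loss relative to DMSO solvent control, n=4 experimental replicates.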

The test system of assay [10] is SRY-box transcription factor 2 (SOX2) Protein Expression, Deisenroth Lab, SOX2 (gene 6657). Nature of the assay: CCTE_Deisenroth_DEVTOX-GLR_legacy_Sox2: (Legacy) CCTE's DevTox GLR-Endo Assay Evaluation of SRY-box transcription factor 2 (SOX2) Protein Expression, Deisenroth Lab (AID 2284346). The procedure, abridged: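 Percent Sox2-positive cells was scored by high-content imaging of 5 fields per well. Positivity cutoff was 5x BMAD over the directed endoderm control, and the DMSO median was subtracted. Cells were RUES2-GLR, dosed twice at 24-h intervals over 48 h of differentiation (1 nM-200 uM).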

Several values for one entry are separate records, joined by “and”; a condition that tells them apart may be missing. Equal entries are not always repeated. Results filed as inconclusive are left out. More than one record can exist for a structure, and the calls need not agree. Activity calls are given as the source filed them. Rule for the calls, unless noted: active = hit-call score of the fitted dose curve at least 0.9, where 1 is the maximum; inactive = score below 0.9.

As for `Oc1cc(Cl)c(Cl)cc1Cl`, the compound was classed as inactive in the assay on IYD (gene 389434). The AC50 in the assay on SERPINA7 (gene 6906) is 40.8 µM (active).
For the compound `CC(=Cc1ccccc1)[N+](=O)[O-]`, the outcome (in assay [1]; in assay [2]; in the assay on SRD5A2 (gene 6716)) was inactive.
Take `O=c1[nH]c(=O)n(Cl)c(=O)n1Cl`: the outcome (in assay [1]; in assay [2]; with SRD5A2 (gene 6716)) was inactive.
For the compound `Cc1cc(C(F)(C(F)(F)F)C(F)(F)F)ccc1NC(=O)c1cccc(I)c1C(=O)NC(C)(C)CS(C)(=O)=O`, the compound was called inactive in assay [3], in assay [4], in [5] and in assay [6].
On to `NC(=O)c1ccc(N)nc1`, for which the AC50 in assay [7] is 24.1 µM (active); in assay [8], 30.6 µM (active); in assay [9], 21 µM (active); in assay [10], 52.9 µM (active).
As to `O=c1nc(O)n(Cl)c(=O)n1Cl`, the outcome (in assay [1]; in assay [2]; in the assay with SRD5A2 (gene 6716)) was inactive.
Consider `O=C(Nc1ccc(Br)cc1)c1cc(Br)cc(Br)c1O`, for which, in the assay with IYD (gene 389434), the AC50 was 118 µM (active) and 100 µM (active); the outcome was inactive.
